In the library only some 2.5% were active in any assay of this set; here they are far more common.
Cruzain Triton: inhibitors of Trypanosoma cruzi cruzain with detergent. P25779. purified cruzain, Z-FR-AMC fluorescence, 0.01% Triton. Potency, µM, usual class: inhibitors. 200,000 compounds, 0.43% hits; also: nearly all actives have a fitted effect of over 40% in size
Target sequence (P25779 123-467 limits assumed): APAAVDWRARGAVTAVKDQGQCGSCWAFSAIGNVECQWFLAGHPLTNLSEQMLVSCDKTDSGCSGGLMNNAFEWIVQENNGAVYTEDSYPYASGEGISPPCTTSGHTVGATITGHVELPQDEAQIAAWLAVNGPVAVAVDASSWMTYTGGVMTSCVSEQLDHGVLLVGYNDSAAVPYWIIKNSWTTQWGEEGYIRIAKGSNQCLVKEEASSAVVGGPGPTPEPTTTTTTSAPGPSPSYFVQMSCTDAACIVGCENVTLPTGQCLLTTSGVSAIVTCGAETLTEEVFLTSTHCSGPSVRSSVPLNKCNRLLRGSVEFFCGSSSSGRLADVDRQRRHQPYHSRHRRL
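Compounds were screened in titration against cruzain (1.5 nM) with 0.01% Triton X-100 to counter colloidal aggregation. Activity was the AMC fluorescence increase over 60 s after adding 2 uM Z-FR-AMC at pH 5.5.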
Cruzain inh noDet: blocks cruzain activity in detergent-free assay; P25779; purified cruzain, Z-FR-AMC fluorescence, no detergent; Potency, µM, hits mostly inhibitors; 200,000 compounds, 2.3% hits; AID 1476; also: nearly all actives have a fitted effect of over 40% in size
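Detergent-free condition (0.00005% Triton X-100) in acetate buffer pH 5.5 with DTT. 1.5 nM enzyme and compound were pre-mixed 15 min, then 2 uM Z-FR-AMC substrate added; reaction progress from fluorescence change between first and third reads (60 s).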
Large screens that a line does not name were inactive; ! = not active in a repeat. Calls follow the shape of the dose curve; as a rule, active = well fitted curve in the direction sought with a large enough effect; inconclusive = small, poorly fitted or top-dose-only effect, or another doubt; inactive = no such curve, though single readings can be large; an effect the other way counts as inactive or inconclusive.

CCCOC(=O)c1c(NC(=O)C2c3ccccc3Oc3ccccc32)sc2c1CCCC2	Cruzain inh noDet 25.1µM
O=C(CN(c1cccc(C(F)(F)F)c1)S(=O)(=O)c1ccc(Cl)c([N+](=O)[O-])c1)NCc1ccccc1Cl	Cruzain inh noDet 25.1µM
COc1cc(/C=N\NC(=O)c2ccc(C)nc2)ccc1OC(=O)c1ccco1	none
Cc1ccc(OCCn2nnc3sc4c(c3c2=O)CCC(C)C4)cc1 (configuration not stated)	none
COc1ccc2[nH]c3c(c2c1)CCn1c-3nc2ccccc2c1=O	none
O=C1C2=C(Nc3ccccc3SC2c2c(F)cccc2Cl)c2ccccc21 (configuration not stated)	none
O=C(Nc1ccc2oc(=O)ccc2c1)c1cc2ccccc2o1	none
COc1ccc(C(=O)N2c3ccccc3C(C)(c3ccc(Cl)cc3)CC2(C)C)cc1 (configuration not stated)	Cruzain inh noDet inconclusive
COc1cc(/C=N/NC(=O)CNC(=O)c2ccccc2)ccc1OC(=O)c1cccs1	none
CCC(=O)Nc1ccc(NC(=S)NC(=O)c2cc3ccccc3o2)cc1	none
COc1cccc(-c2nc3ccccc3c(=O)o2)c1	none
COc1cc(OC)cc(-c2nc3ccccc3c(=O)o2)c1	Cruzain inh noDet 15.8µM
Cc1ccc(NC(=O)c2ccc(OC(=O)c3ccco3)cc2)cc1	none
CCOC(=O)CNC(=O)O[C@H]1C(=O)c2ccc(OC)cc2O[C@@H]1c1ccc2c(c1)OCO2	none
O=C(Nc1ccc(NC(=O)c2cc3ccccc3o2)cc1)c1ccccc1	Cruzain inh noDet 3.16µM
COc1cc(/C=N/Nc2cccc(C)c2)ccc1OC(=O)c1ccco1	Cruzain inh noDet 15.8µM
O=C(Nc1ccc2ccccc2c1)c1cn(-c2ccccc2)nc1-c1cccs1	Cruzain inh noDet 20µM
CN(C)c1ccc(NC(=O)c2cn(-c3ccccc3)nc2-c2cccs2)cc1	Cruzain inh noDet inconclusive
COc1ccccc1CNC(=O)c1ccc2c(c1)sc1nc(-c3ccc(F)cc3)cn12	none
COc1ccc2c3c([nH]c2c1)C(C)=NCC3	Cruzain inh noDet 10µM!
COc1ccccc1N1CCN(C(CNC(=O)C(=O)NCCc2ccccc2)c2cccnc2)CC1 (configuration not stated)	Cruzain inh noDet inconclusive
O=C(CN(c1cccc(C(F)(F)F)c1)S(=O)(=O)c1ccc(Cl)c([N+](=O)[O-])c1)NCc1ccccc1	none
Cc1cc(C(=O)Cn2nnc(-c3ccc(Cl)cc3)n2)c(C)n1-c1ccccc1	Cruzain inh noDet inconclusive
CCCCCCCCCCCCCCCC(=O)OC(CO)CO	Cruzain inh noDet inconclusive
O=C(Nc1c(C(=O)Nc2ccc(F)cc2)oc2ccccc12)c1cc2ccccc2o1	Cruzain inh noDet 12.6µM
CCC(C(=O)NCCc1ccc(OC)c(OC)c1)n1nc(C)c2sc3ccccc3c2c1=O (configuration not stated)	Cruzain inh noDet inconclusive
CCOC(=O)c1c(NC(=O)C2c3ccccc3Oc3ccccc32)sc(C(N)=O)c1C	none
O=C(COc1ccc(Br)cc1)Nc1ccc(C(=O)OC2CCCCC2)cc1	none
C/C(=N\NC(=O)c1cc(Cl)ccc1O)c1ccc(Br)s1	Cruzain inh noDet 10µM
CN(Cc1ccccc1)c1ccc2cc(S(=O)(=O)N3CCCCC3)ccc2n1	none
Cc1ccc(NC(=O)c2ccc(OC(=O)COc3ccc(Cl)c(C)c3)cc2)cc1	Cruzain inh noDet 15.8µM
NC(N)=N/N=C\c1ccc(O)c(C(=O)O)c1	none
CC(C)OC(=O)c1c(NC(=O)C2c3ccccc3Oc3ccccc32)sc2c1CCCC2	Cruzain inh noDet 6.31µM
Cc1ccccc1CNC(=O)CCSCc1cnn(-c2ccccc2)c1-n1cccc1	Cruzain inh noDet inconclusive
COc1cc(C(CC(=O)NCc2ccccc2Cl)N2Cc3ccccc3C2=O)cc(OC)c1OC (configuration not stated)	Cruzain Triton inconclusive, Cruzain inh noDet 15.8µM
CCCc1ccc(C2Sc3ccccc3NC3=C2C(=O)c2ccccc23)cc1 (configuration not stated)	Cruzain inh noDet 7.94µM
CCOC(=O)c1c(NC(=O)c2ccccc2OCC)sc2c1CCC(CC)C2 (configuration not stated)	none
CN1CCN(c2ncc3nc(CCc4ccccc4)c(=O)n(C4CC4)c3n2)CC1	none
CCN(CC)C(=O)c1sc(NC(=O)C2c3ccccc3Oc3ccccc32)c(C(=O)OC(C)C)c1C	none
CC1=NCCc2c1[nH]c1cc(O)ccc21	Cruzain Triton 28.2µM!, Cruzain inh noDet 12.6µM!
COc1ccccc1CNC(=O)CC(c1ccc(OC)c(OC)c1)N1Cc2ccccc2C1=O (configuration not stated)	none
Cc1nc2c(C(=O)N(C)Cc3ccccc3)c[nH]n2c(=O)c1Cc1ccc(Cl)cc1	none
CCOc1cc(C2Sc3ccccc3NC3=C2C(=O)c2ccccc23)ccc1O (configuration not stated)	none
CCC1CCc2c(sc(NC(=O)C3c4ccccc4Oc4ccccc43)c2C(N)=O)C1 (configuration not stated)	Cruzain inh noDet 25.1µM
Cc1ccc(C)c(NC(=O)CSc2c(C)cnc3c2c(=O)n(C)c(=O)n3C)c1	none
CCCC(=O)Nc1ccc(Cl)c(NC(=S)NC(=O)c2cc3ccccc3o2)c1	Cruzain inh noDet 5.01µM
O=C1C2=C(Nc3ccccc3SC2c2ccccc2C(F)(F)F)c2ccccc21 (configuration not stated)	Cruzain inh noDet inconclusive
NC(=S)NNC(N)=S	none
O=C1C2=C(Nc3ccccc3SC2c2ccc(Cl)c(Cl)c2)c2ccccc21 (configuration not stated)	Cruzain inh noDet 10µM
COC(=O)COc1cccc(NC(=O)c2ccc(C)cc2)c1	none
COc1ccc(Br)cc1C1Sc2ccccc2NC2=C1C(=O)c1ccccc12 (configuration not stated)	Cruzain inh noDet 15.8µM
Cc1ccc(NC(=O)c2ccc(OC(=O)c3cc4ccccc4o3)cc2)cc1	Cruzain inh noDet 7.94µM
COc1cc(/C=N/Nc2ccc(Cl)cc2)ccc1OC(=O)c1cccs1	Cruzain inh noDet 7.94µM
Cc1ccc(NC(=O)Cn2cc(C(=O)C3CCCCC3)c3ccccc32)cc1	Cruzain inh noDet inconclusive
COc1cc2c(cc1OC)[C@@]13CCN4C=C5CCO[C@H]6CC(=O)N2[C@@H]1C6[C@H]5C[C@H]43 (some centres not stated)	none
COc1cc(NC(=O)c2ccccc2)ccc1NC(=O)c1cc2ccccc2o1	none
O=C(O)c1ccc(NC(=O)c2cc3ccccc3o2)cc1	none
CCN(c1ccc(C)cc1C)S(=O)(=O)c1nnc(NC(=O)c2ccccc2OC)s1	none
COc1cc(NC(=O)c2cc(Cl)ccc2Cl)ccc1NC(=O)c1cc2ccccc2o1	Cruzain inh noDet 15.8µM
Cc1cccc(OCC(=O)NC(Cc2ccccc2)C(=O)O)c1 (configuration not stated)	none
Cc1cccc(OCC(=O)N(Cc2cccc(Cl)c2)Cc2ccco2)c1C	none
Cc1ccc2[nH]c3c(c2c1)CCC3=O	none
C/C(=N\NC(=O)c1ccc(Cl)cc1)c1ccc(Br)s1	Cruzain inh noDet inconclusive
COc1ccc(-n2nc(C(=O)Nc3ccccc3OC)c3c4ccccc4n(C)c3c2=O)cc1Cl	none
Cc1cc(C(=O)Cn2nc(C(=O)O)c3ccccc3c2=O)c(C)n1-c1ccccc1	Cruzain inh noDet 25.1µM
Cc1cc(=O)oc2cc(NC(=O)c3cc4ccccc4o3)ccc12	Cruzain inh noDet 10µM
COc1ccc(Br)cc1CNC(=O)c1cc(=O)[nH]c2ccc(S(=O)(=O)N3CCCCC3)cc12	none
COc1ccc(NC(=O)c2oc3ccccc3c2NC(=O)c2cc3ccccc3o2)cc1	Cruzain inh noDet inconclusive

Bioassay records: PubChem BioAssay, National Center for Advancing Translational Sciences (NCATS)
